# Source: PubChem (National Center for Advancing Translational Sciences (NCATS))
# Epigenetic derep: Quantitative High-Throughput Screen for Regulators of Epigenetic Control. murine LDR cells, GFP reporter derepression, 30 h. Potency, µM (top dose mostly 53.9 µM), inactives show at the top dose GFP activation, hits mostly activators. 280,000 compounds, 0.2% hits. AID 1865, 2009; note: % of control where 0% means no effect; nearly all actives have a fitted effect of over 60% in size
#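 In this reporter-derepression format, murine cells bearing a silenced integrated CMV-GFP locus incubate with test compound (30 h, 37 C), then are washed and imaged; fluorescent objects of 20–120 um count as induced cells.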
# VP16 counter: VP16 counterscreen qHTS for inhibitors of ROR gamma transcriptional activity; Drosophila S2 Gal4-VP16 UAS-luciferase, luminescence, 20 h; Potency, µM (top dose mostly 53.6 µM), for inactives: at the highest dose activity, negative = inhibition, usual class: inhibitors; 310,000 compounds, 3.5% hits;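 note: Gal4-VP16 expression switched on by copper sulfate through the metallothionein promoter; % is set by controls: 0 for no effect and ±100 for the full control effect; nearly all actives have a fitted effect of over 50% in size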
# Sfp PPTase inh: qHTS Assay for Inhibitors of Bacillus subtilis Sfp phosphopantetheinyl transferase (PPTase); 4'-phosphopantetheinyl transferase ffp (Bacillus subtilis), Q9F4F7; Biochemical Sfp PPTase activity, qHTS; Potency, µM, inactives show largest response in the series, negative = inhibition, hits mostly inhibitors; 310,000 compounds, 3.5% hits; AID 1490, 2009;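 note: the enzyme is Sfp with the accession as filed and its product quenches rhodamine fluorescence; 0% = enzyme reaction without inhibitor and -100% = no enzyme wells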
#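 After 15 min at room temperature with compound, 15 nM Sfp received 5 uM rhodamine-CoA plus 12.5 uM BHQ-2-ybbR (50 mM Hepes pH 7.6, 10 mM MgCl2). Rate came from the fluorescence difference over 30 min, ex 525/em 598 nm.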
# ClpP mod: qHTS Assay for Activators of ClpP; ATP-dependent Clp protease proteolytic subunit (Bacillus subtilis (strain 168)), P80244; purified B. subtilis ClpP, FRET peptide cleavage, 20 min; Potency, µM (series often up to 57.5 µM), for inactives: top-dose activity change, negative = active; 340,000 compounds, 1.9% hits; active = well fitted falling curve with a large enough effect; inconclusive = small, poorly fitted or top-dose-only effect; inactive = no such curve, though single readings can be large or run the other way; note: the source files actives as falling curves though it sought activators and does not explain the sign; nearly all actives have a fitted effect of over 65% in size
# Target sequence (P80244 whole entry, looked up): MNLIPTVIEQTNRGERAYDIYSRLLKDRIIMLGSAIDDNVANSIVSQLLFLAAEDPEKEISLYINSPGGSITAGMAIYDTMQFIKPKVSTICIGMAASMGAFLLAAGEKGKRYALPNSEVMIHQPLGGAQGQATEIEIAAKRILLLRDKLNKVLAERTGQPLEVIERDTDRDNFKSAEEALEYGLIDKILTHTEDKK
#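 Buffer: 100 mM Tris/HCl pH8, 100 mM KCl, 0.05% low protease BSA, 2.5% glycerol, 0.01% Tween-20. ClpP 10 microg/mL final; 20 min RT; delta FRET normalized to ADEP and DMSO controls.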
# RORg inh: qHTS for inhibitors of ROR gamma transcriptional activity | 310,000 compounds, 5.4% hits | Nuclear receptor ROR-gamma (Mus musculus), P51450 | Potency, µM (highest dose often 53.6 µM), without a hit: at the highest dose activity change, negative = inhibition, actives largely listed as inhibitors | Drosophila S2 Gal4-RORgamma UAS-luciferase reporter, 20 h; note: % is set by controls: 0 for no effect and ±100 for the full control effect; nearly all actives have a fitted effect of over 60% in size
# Target sequence (P51450 whole entry, looked up, the tested form may be a part): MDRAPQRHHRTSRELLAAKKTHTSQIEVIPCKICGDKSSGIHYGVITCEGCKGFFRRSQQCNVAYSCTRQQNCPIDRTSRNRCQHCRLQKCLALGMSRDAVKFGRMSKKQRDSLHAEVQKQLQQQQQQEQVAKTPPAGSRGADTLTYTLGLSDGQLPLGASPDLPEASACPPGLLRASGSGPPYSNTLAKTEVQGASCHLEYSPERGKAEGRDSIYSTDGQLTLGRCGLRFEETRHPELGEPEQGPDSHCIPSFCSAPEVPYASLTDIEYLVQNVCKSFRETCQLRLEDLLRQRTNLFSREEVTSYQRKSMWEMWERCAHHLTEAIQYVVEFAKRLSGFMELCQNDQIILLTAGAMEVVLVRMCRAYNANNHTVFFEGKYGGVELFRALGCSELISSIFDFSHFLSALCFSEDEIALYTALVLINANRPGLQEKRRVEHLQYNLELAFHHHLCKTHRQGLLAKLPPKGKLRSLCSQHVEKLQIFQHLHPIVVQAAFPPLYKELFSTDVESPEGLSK
#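 In this cell-based reporter format, copper sulfate (700 uM final) drives Gal4–ROR gamma fusion expression from a metallothionein promoter in Drosophila Schneider cells; compounds preincubated 1 hr, reporter read after 20 hr at ambient temperature.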
# PINK1 modulator: A Quantitative High throughput Screen to Identify Chemical Modulators of PINK1 Expression. PINK1 immunofluorescence, high-content cytometry, 24 h. Potency, µM (titrated, usually from 76.6 µM), for inactives: at the top dose activation (PINK1 increase), hits mostly activators. 410,000 compounds, 0.2% hits; active = well fitted activation curve with a large enough effect; inconclusive = small, poorly fitted or top-dose-only effect; cell line not stated here; note: % of control where 0% means no effect; nearly all actives have a fitted effect of over 65% in size
#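 PINK1 protein level read as immunofluorescence by microplate cytometer in a fixed, stained stable cell line after 24 h exposure to five compound concentrations, with CCCP as control.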
# Numbers without * were called inactive; u = inconclusive; x = not tested or not shown; ! = repeats disagree; [ ] = another dose, or the depositor's remark. Only some compounds are listed: those with a hit (about 8.1% of all), similar ones and a draw of the others. Unless noted, calls come from the whole dose curve; as a rule, active = well fitted curve in the direction sought with a large enough effect; inconclusive = small, poorly fitted or top-dose-only effect, or another doubt; inactive = no such curve, though single readings can be large; an effect the other way counts as inactive or inconclusive. Potency is the fitted concentration of half-maximal effect.
SMILES,Epigenetic derep,VP16 counter,Sfp PPTase inh,ClpP mod,RORg inh,PINK1 modulator
Cc1nc(C(=O)Nc2ccc(Cl)cc2Cl)nn1-c1cc(OC(C)C)c(Cl)cc1Cl,3%,-11%,2%,28µM*,4%,4%
COc1ccc(Cl)cc1-n1c(C)cc(C=O)c1C,-1%,0%,14%,32µM*,-17%,3%
O=C(NCCC1=CCCCC1)c1ccc(F)cc1,-1%,11µM*,-7%,-1%,u,4%
COc1ccccc1NC(=O)CSc1nnnn1-c1ccccc1F,x,17%,40µM*,0%,0%,-1%
CC(C)c1ccc(/C=C2\SC(=S)N(CCC(=O)N3CCCCC3CCO)C2=O)cc1 (stereo not drawn),x,u,-18%,0%,10µM*,u
CCc1c(C)nc2cc(-c3ccc(OC)c(OC)c3)nn2c1N1CCC(C)CC1,0%,1%,4%,-6%,9%,1%
Cc1ccccc1-c1nnc(-c2ccccc2)o1,1%,-8%,u,u,29%,2%
Cc1ccc(NC2CCCN(C(=O)c3ccc4nccnc4c3)C2)cc1C (stereo not drawn),x,-2%,17%,16µM*,-10%,1%
CCN(CC)C(=O)c1sc2c(c1C)c(=O)n(-c1ccc(C)c(C)c1)c(=O)n2CC(=O)Nc1ccc(OC)cc1OC,1%,x,x,1%,x,2%
CCNC(=O)c1cc(NC(=O)COC)cc2nc(-c3ccncc3)n(C)c12,x,x,x,x,x,0%
CCn1c2ccccc2c2cc(/C=N/n3c(-c4cc(C)[nH]n4)n[nH]c3=S)ccc21,1%,u,-28%,x,-34%,2%
Cc1cnc(C(=O)Nc2nnc(C)s2)cn1,-1%,11%,79µM*,2%,u,-4%
CN(C)c1ccc(/C=C2\C(Cl)=Cc3ccccc32)cc1,x,x,x,0%,x,5%
C=C1Cc2c(Cl)cc3[nH]c4c5c3c2[C@@]2(O)[C@@H]1C[C@@H]2C(C)(C)O[C@H]5[C@@H]1CC[C@@]2(O)[C@@]35O[C@@H]3[C@@H](O)[C@@H](C(=O)O)O[C@H]5CC[C@]2(C)[C@@]41C,u,x,34%,x,x,x
C=CC[C@@](C(C)=O)(C(=O)OC)C(NC(=O)OC)c1ccccc1 (stereo partly drawn),-1%,-11%,-12%,x,-23%,x
O=C(C1CCC(Cn2c(=O)c3sccc3n(Cc3ccccc3)c2=O)CC1)N1CCOCC1 (stereo not drawn),0%,x,x,1%,x,0%
CCc1c2c(nc3cccc(C(C)C)c13)-c1cccc(=O)n1C2,-1%,-11%,-3%,x,0%,x
CCN(CC)c1ccc2c(-c3ccc(S(=O)(=O)O)cc3S(=O)(=O)[O-])c3ccc(=[N+](CC)CC)cc-3oc2c1,x,u,89µM*,0%,-34%,1%
COc1ccc(-c2nnc(SCC(=O)Nc3cccc(Cl)c3)o2)cc1,3%,u,-1%,-11%,-34%,u
Cc1ccccc1Nc1nc(-c2sc(NC(=O)c3ccc([N+](=O)[O-])cc3)nc2C)cs1,-2%,-15%,-10%,x,-17%,x
CCCCn1c(=O)[nH]c(=O)c2c1nc(-c1ccccc1OC(F)F)n2C,x,2%,10%,x,-8%,0%
COc1ccccc1CN1CCN(C(=O)c2ccncc2)CC1,1%,3%,u,0%,-9%,0%
O=c1c(C=NCCCn2ccnc2)c(-c2ccccc2)[nH]n1-c1nc2ccccc2s1,-1%,-1%,13%,0%,-18%,x
CC1CN(CC(=O)NCCC2COc3ccccc3O2)Cc2cc(Cl)ccc2O1 (stereo not drawn),x,x,x,x,x,0%
CCN(CC)C(=S)NC(=O)c1ccc(Cl)cc1Cl,0%,1.6µM*,-7%,0%,0.79µM*,1%[38.3 µM]
SMILES,Epigenetic derep,VP16 counter,Sfp PPTase inh,ClpP mod,RORg inh,PINK1 modulator
CCC(=O)Nc1ccc(CC)cc1-c1nc2ccccc2n(CC(=O)Nc2cccc(OC)c2)c1=O,-2%,x,x,1%,x,3%
CCCOc1cccc(OCC(=O)Nc2nc3ccccc3[nH]2)c1,0%,u,-3%,2%,10µM*,8%
CCn1c(C)c(/C=N/Nc2nc3ccccc3s2)c2ccccc21,4%,u,1%,-17%,5µM*,13%[38.3 µM]
N#CC(Sc1ccccn1)c1ccc(Cl)cc1 (stereo not drawn),-7%,0%,28µM*,x,-20%,1%
O=c1[nH]c2ccc(NCc3ccc(-c4ccc(F)cc4)o3)cc2[nH]1,2%,x,x,10%,x,7%
Cc1cc(=O)n2[nH]c(C)c(-c3ccccc3)c2n1,1%,-7%,9%,-29%,-43%,1%
C/C(=N\NC(=S)NCC(C)(C)C)c1cc(F)cc(F)c1O,1%,4µM*,23%,x,2.8µM*,u
Cc1cn2c(nc(=O)c3cccnc32)s1,-1%,-2%,2%,16µM*,-4%,2%
N=c1c2c(-c3ccccc3)c(-c3ccccc3)n(Cc3ccco3)c2ncn1Cc1ccccc1,1%,u,22µM*,-3%,u,0%
COc1ccc(N=C2C(=S)N(c3ccc(OC)cc3)C(=NS(=O)(=O)c3ccccc3)N2c2ccccc2)cc1,x,x,x,28µM*,x,0%
CCN(CC)CCN1C(=O)c2ccccc2NC1c1cc(OC)c(OC)c(OC)c1 (stereo not drawn),2%,2%,0%,13µM*,-16%[10 µM],x
COc1ccc(-c2ccc(CCC(=O)O)n2CC(C)C)cc1,1%,-2%,u,32µM*,19%,u
CC(C)C(=O)N(Cc1ccc(F)cc1)Cc1nc2ccccc2c(=O)[nH]1,1%,-24%,16%,x,11µM*,1%
CN(C)c1ccc(C(=N)c2ccc(N(C)C)cc2)cc1,x,23%,x,x,-16%,x
CN(C)c1nc(C(=O)NN)nc(N(C)C)n1,-4%,-1%,2%,1%,-36%,-1%[38.3 µM]
Cc1ccc2nc3c(cc2c1)c(NC(=O)c1ccccn1)nn3CC(C)C,-1%,5µM*,u,-5%,1.8µM*,x
CCCCC(=O)NNC(=S)NCc1ccccc1,1%,-4%,27%,x,14µM*,6%
C/C=C1\COC(C(=O)NCc2ccncc2)(C(F)(F)F)C=C1C=C1CCCCC1 (stereo not drawn),x,u,u,-4%,16µM*,2%
COc1ccc(NC(=O)CCc2c(C)nn(-c3ccc(N4CCCCC4)nn3)c2C)cc1Cl,4%,x,x,-4%,x,3%
Cc1ccccc1NC(=O)Cn1c(C)nc2ccc(N)cc2c1=O,2%,-9%,7%,28µM*,1%,0%
COc1cc(S(=O)(=O)n2ccnc2C(C)C)ccc1Br,1%,x,x,1%,x,1%
O=C1ON=C(c2ccccc2)/C1=C/c1ccc(-c2ccccc2[N+](=O)[O-])o1,-1%,10µM*,u,2%,u,-6%
